In PubChem BioAssay (Tox21):
Active and inactive are the calls of the source. Unless noted, the call rests on the fitted dose curve; in most records, active means well fitted curve in the direction sought with a large enough effect in the repeat runs; inconclusive means weak or mixed curves; inactive means no such curve, though single readings can be large; an effect the other way counts as inactive or inconclusive.

Tests used:
[1] = qHTS assay for small molecule agonists of the p53 signaling pathway (AID 651631; calls by dose curve; further: nearly all actives have a fitted effect of over 15% in size; further: potency means the concentration at half of the fitted maximal effect)
Procedure, shortened: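 Agonist mode screen using a stably integrated beta-lactamase gene under p53 response elements in HCT-116 cells. Compound exposure lasts 16 h at 37 °C; fluorescence intensity is measured following 2 h FRET substrate loading.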

[2] = qHTS assay for small molecules that induce genotoxicity in human embryonic kidney cells expressing luciferase-tagged ATAD5 (AID 651632); further: nearly all actives have a fitted effect of over 15% in size
Procedure, shortened: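 Quantitative HTS in HEK293T expressing luciferase-tagged ATAD5, whose levels rise upon DNA damage. Exposure ran 16 hr at 37C and 5% CO2, with luminescence read 30 min after Amplite addition at room temperature.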

[3] = qHTS assay for small molecule agonists of the p53 signaling pathway - cell viability (AID 651633; calls by dose curve; further: nearly all actives have a fitted effect of over 30% in size; further: potency means the concentration at half of the fitted maximal effect)
Procedure, shortened: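 p53RE-bla cells were treated with compound for 16 hours at 37 C. Cytotoxicity was then measured as CellTiter-Glo luminescence after 30 min at room temperature.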

[4] = qHTS assay for small molecules that induce genotoxicity in human embryonic kidney cells expressing luciferase-tagged ATAD5 - cell viability (AID 651634; calls by dose curve; further: nearly all actives have a fitted effect of over 25% in size; further: potency means the concentration at half of the fitted maximal effect)
Procedure, shortened: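 After 15.5 hr incubation with compound at 37C, 5% CO2, HEK293T ATAD5-luciferase cells received CellTiter-Fluor reagent; fluorescence intensity was quantified following 30 min at 37C.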

[5] = qHTS assay for small molecule disruptors of the mitochondrial membrane potential - cell viability (AID 720634; calls by dose curve; further: nearly all actives have a fitted effect of over 20% in size; further: potency means the concentration at half of the fitted maximal effect)
Procedure, shortened: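 ATP-based luminescent viability readout (CellTiter-Glo, 30 min, room temperature) in HepG2 cells multiplexed with the m-MPI membrane potential dye; compound exposure lasted 1 hr at 37 C.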

[6] = qHTS assay for small molecule disruptors of the mitochondrial membrane potential (AID 720635); further: potency means the concentration at half of the fitted maximal effect
Procedure, shortened: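 HepG2 cells exposed to compound 1 hr at 37C, then Mito-MPS dye 30 min. Ratio read of aggregate (540/590 nm) versus monomer (490/535 nm) fluorescence.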

[7] = qHTS assay to test for compound auto fluorescence at 590 nm (red) in HepG2 cells (AID 720674)
Procedure, shortened: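 Seeding: 2,000 HepG2 cells/well, MEM/10% FBS, overnight 37 C. Dosing: compound vs DMSO. Incubation: 1 hr, 37 C, 5% CO2. Read: fluorescence 540 ex/590 em, Rose Bengal sodium as red reference.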

[8] = qHTS assay to test for compound auto fluorescence at 535 nm (green) in HepG2 cells (AID 720675); further: potency means the concentration at half of the fitted maximal effect
[9] = qHTS assay to test for compound auto fluorescence at 460 nm (blue) in HEK293 cells (AID 720678); further: potency means the concentration at half of the fitted maximal effect
Procedure, shortened: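 Intrinsic compound fluorescence is recorded in live HEK293 cultures after overnight incubation at 37C, 5% CO2, using excitation 405 nm and emission 460 nm. Values are referenced to triamterene.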

[10] = qHTS assay to test for compound auto fluorescence at 590 nm (red) in HEK293 cells (AID 720679)
Procedure, shortened: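 Red autofluorescence, HEK293 cells: 2,000 cells/well; attach 4-5 hr 37C; add 23 nL cpd or DMSO; incubate o/n 37C 5% CO2; read Ex540/Em590; Rose Bengal sodium reference.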

[11] = qHTS assay to test for compound auto fluorescence at 535 nm (green) in HEK293 cells (AID 720680); further: potency means the concentration at half of the fitted maximal effect
[12] = qHTS assay to test for compound auto fluorescence at 460 nm (blue) in HEK293 cell free culture (AID 720681); further: potency means the concentration at half of the fitted maximal effect
Procedure, shortened: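 Compounds were added to cell-free DMEM with 10% FBS and fluorescence read directly. The blue channel used 405 nm excitation and 460 nm emission, with triamterene as the reference fluorophore.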

[13] = qHTS assay to test for compound auto fluorescence at 535 nm (green) in HEK293 cell free culture (AID 720682); further: potency means the concentration at half of the fitted maximal effect
Procedure, shortened: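 No cells present: wells hold DMEM supplemented with 10% FBS, into which compound or vehicle is pinned. Green emission is then recorded (485 nm excitation, 535 nm emission) and scaled to fluorescein.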

[14] = qHTS assay to test for compound auto fluorescence at 590 nm (red) in HEK293 cell free culture (AID 720683)
Procedure, shortened: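 Cell-free wells of DMEM with 10% FBS received compound, and intrinsic fluorescence was read at excitation/emission 540/590 nm. Values expressed as equivalence to Rose Bengal sodium.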

[15] = qHTS assay to test for compound auto fluorescence at 590 nm (red) in HepG2 cell free culture (AID 720684)
Procedure, shortened: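 Rose Bengal sodium served as the reference for red signal. Test compounds were dispensed into serum-containing MEM (10% FBS) without cells, and plates were read at 540/590 nm.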

[16] = qHTS assay to test for compound auto fluorescence at 460 nm (blue) in HepG2 cell free culture (AID 720685); further: potency means the concentration at half of the fitted maximal effect
Procedure, shortened: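 Cell-free plates of MEM plus 10% FBS received 23 nL compound or DMSO vehicle; blue-channel (405/460 nm) intensity scored against triamterene as reference fluorophore.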

[17] = qHTS assay to test for compound auto fluorescence at 535 nm (green) in HepG2 cell free culture (AID 720686); further: potency means the concentration at half of the fitted maximal effect
[18] = qHTS assay to test for compound auto fluorescence at 460 nm (blue) in HepG2 cells (AID 720687); further: potency means the concentration at half of the fitted maximal effect
Procedure, shortened: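 HepG2 cells in MEM with 10% FBS, attached overnight at 37 C, were exposed to compound or DMSO for 1 hr at 37 C, 5% CO2. Blue fluorescence was read at 405/460 nm, with triamterene as reference fluorophore.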

[19] = molecular target: Glucocorticoid receptor (Homo sapiens) (UniProt P04150); assay: qHTS assay to identify small molecule agonists of the glucocorticoid receptor (GR) signaling pathway (AID 720691; active means well fitted activation curve with a large enough effect in the signal ratio in the repeat runs, not every such curve was filed as active; inconclusive means weak or mixed curves, or effect the other way; inactive means no such curve, though single readings can be large or run the other way; the % refers to the signal ratio); settings: GR-bla HeLa, beta-lactamase reporter ratio, 18 h; activation: at 62.4 µM (top of the series)
Procedure, shortened: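 Cells: GR-bla HeLa, endogenous GR with stably integrated GRE-beta-lactamase reporter. Treatment 18 h, 37 C, compounds delivered in DMSO. Detection via LiveBLAzer B/G FRET substrate, 2 h RT, fluorescence intensity.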

[20] = molecular target: Glucocorticoid receptor (Homo sapiens) (UniProt P04150); assay: qHTS assay to identify small molecule antagonists of the glucocorticoid receptor (GR) signaling pathway (AID 720692; active means well fitted inhibition curve with a large enough effect in the signal ratio in the repeat runs, not every such curve was filed as active; inconclusive means weak or mixed curves, or effect the other way; inactive means no such curve, though single readings can be large or run the other way; the % refers to the signal ratio; further: potency means the concentration at half of the fitted maximal effect)
Procedure, shortened: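 Quantitative HTS in antagonist format: HeLa cells expressing endogenous GR and a stably integrated GRE-bla reporter, stimulated with 5 nM dexamethasone (final) alongside test compounds for 18 h.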
On the % scale 0 is the no-effect control and ±100 the full control effect; tags describe the fitted curve by direction and shape or compound fluorescence and quenching.

Glucocorticoid receptor (Homo sapiens), sequence (P04150 whole entry, looked up): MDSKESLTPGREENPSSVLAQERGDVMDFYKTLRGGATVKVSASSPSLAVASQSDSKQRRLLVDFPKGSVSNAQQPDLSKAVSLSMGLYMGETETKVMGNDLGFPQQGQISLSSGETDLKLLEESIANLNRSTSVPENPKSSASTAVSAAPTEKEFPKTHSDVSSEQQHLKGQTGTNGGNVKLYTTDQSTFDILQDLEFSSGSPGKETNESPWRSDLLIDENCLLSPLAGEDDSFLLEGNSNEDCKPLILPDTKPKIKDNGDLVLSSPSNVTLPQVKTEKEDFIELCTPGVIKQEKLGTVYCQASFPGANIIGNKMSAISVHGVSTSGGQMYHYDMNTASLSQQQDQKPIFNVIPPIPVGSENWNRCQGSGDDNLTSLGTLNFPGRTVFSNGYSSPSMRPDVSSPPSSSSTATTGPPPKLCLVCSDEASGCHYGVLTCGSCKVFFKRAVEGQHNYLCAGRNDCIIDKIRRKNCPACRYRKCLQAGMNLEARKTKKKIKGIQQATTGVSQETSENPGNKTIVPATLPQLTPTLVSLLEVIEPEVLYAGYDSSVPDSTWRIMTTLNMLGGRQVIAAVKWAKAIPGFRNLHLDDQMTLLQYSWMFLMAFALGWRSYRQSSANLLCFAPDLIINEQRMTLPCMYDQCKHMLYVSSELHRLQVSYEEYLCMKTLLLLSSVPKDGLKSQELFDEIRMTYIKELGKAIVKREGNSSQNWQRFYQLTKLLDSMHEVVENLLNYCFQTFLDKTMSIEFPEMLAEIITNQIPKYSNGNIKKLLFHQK

CCNc1nc(NC(C)CC)nc(OC)n1 (stereo not drawn)
inactive: Potency [1] | Potency [2] | Potency [3] | Potency [4] | Potency [5] | Potency [6] | Potency [7] | Potency [8] | Potency [9] | Potency [10] | Potency [11] | Potency [12] | Potency [13] | Potency [14] | Potency [15] | Potency [16] | Potency [17] | Potency [18] | Potency [19] | Potency [20]

CC(C)N=C(N)/N=C(\N)Nc1ccc(Cl)cc1
inactive: Potency [1] | Potency [2] | Potency [3] | Potency [4] | Potency [5] | Potency [6] | fluorescence, relative to Rose Bengal [7] 0.432% [at 18.6 µM] | fluorescence, % of fluorescein control [8] -0.0393% [at 18.6 µM] | fluorescence, % of triamterene [9] -0.225% [at 18.6 µM] | fluorescence, % of fluorescent control [10] -0.126% [at 18.6 µM] | fluorescence, % of fluorescein [11] -0.0268% [at 18.6 µM] | fluorescence, % of fluorescent control [12] -0.0312% [at 18.6 µM] | activity change [13] -0.0305% [at 18.6 µM, stronger effect = higher value] | fluorescence, % of fluorescent control [14] -0.0425% [at 18.6 µM] | fluorescence, % of Rose Bengal [15] 0.0381% [at 18.6 µM] | fluorescence, % of fluorescent control [16] -0.111% [at 18.6 µM] | fluorescence, % of fluorescein control [17] 0.0037% [at 18.6 µM] | fluorescence, % of fluorescent control [18] 0.176% [at 18.6 µM] | Potency [19] | Potency [20]

O=C(O)CCCCCCC(=O)O
inactive: Potency [1] | Potency [2] | Potency [3] | Potency [4] | Potency [5] | Potency [6] | Potency [7] | Potency [8] | Potency [9] | Potency [10] | Potency [11] | Potency [12] | Potency [13] | Potency [15] | Potency [16] | Potency [17] | Potency [18] | Potency [19]

COC(=O)CC#N
inactive: Potency [1] | Potency [2] | Potency [3] | Potency [4] | Potency [5] | Potency [6] | Potency [7] | Potency [8] | Potency [9] | Potency [10] | Potency [11] | Potency [12] | Potency [13] | Potency [14] | Potency [15] | Potency [16] | Potency [17] | Potency [18]

Cc1cccc(Br)c1
inactive: Potency [1] | Potency [2] | Potency [3] | Potency [4] | Potency [5] | Potency [6] | Potency [7] | Potency [8] | Potency [9] | Potency [10] | Potency [11] | Potency [12] | Potency [13] | Potency [14] | Potency [15] | Potency [16] | Potency [17] | Potency [18] | Potency [19] | Potency [20]

O=C(O)c1cccc(Cl)n1
inactive: Potency [1] | Potency [2] | Potency [3] | Potency [4] | Potency [5] | Potency [6] | Potency [7] | Potency [8] | Potency [9] | Potency [10] | Potency [11] | Potency [12] | Potency [13] | Potency [14] | Potency [15] | Potency [16] | Potency [17] | Potency [18]

CC1(C)C(=O)N(Br)C(=O)N1Br
inactive: Potency [1] | Potency [2] | Potency [3] | Potency [4] | Potency [5] | Potency [6] | Potency [7] | Potency [8] | Potency [9] | Potency [10] | Potency [11] | Potency [12] | Potency [13] | Potency [14] | Potency [15] | Potency [16] | Potency [17] | Potency [18] | Potency [19] | Potency [20]

O=C(Nc1ccc(Cl)cc1)Nc1ccc(Cl)c(C(F)(F)F)c1
active: Potency [1] 16.8 µM | Potency [3] 26.6 µM | Potency [4] 13.3 µM | Potency [5] 1.5 µM | Potency [6] 0.596 µM
inactive: Potency [2] | Potency [7] | Potency [8] | Potency [9] | Potency [10] | Potency [11] | Potency [12] | Potency [13] | Potency [15] | Potency [16] | Potency [17] | Potency [18]

O=C(Nc1ccc(Cl)c(Cl)c1)c1cc(Cl)cc(Cl)c1O
inactive: Potency [2] | Potency [7] | Potency [8] | Potency [9] | Potency [10] | Potency [11] | Potency [12] | Potency [13] | Potency [15] | Potency [17] | Potency [18]
active: Potency [1] 3.06 µM | Potency [3] 0.273 µM | Potency [4] 4.86 µM | Potency [5] 1.37 µM | Potency [6] 0.137 µM | activation [19] 11.6% [inconclusive]

CCCCCCCCCCCCCCCC
inactive: Potency [1] | Potency [2] | Potency [4] | Potency [5] | Potency [6] | Potency [7] | Potency [8] | Potency [9] | Potency [10] | Potency [11] | Potency [12] | Potency [13] | Potency [14] | Potency [15] | Potency [16] | Potency [17] | Potency [18] | Potency [19] | Potency [20]

CC(=O)Oc1ccc(C2(c3ccc(OC(C)=O)cc3)Oc3ccccc3NC2=O)cc1
active: Potency [1] 2.37 µM | Potency [6] 23.7 µM | Potency [20] 19 µM
inactive: Potency [2] | Potency [4] | Potency [5] | Potency [7] | Potency [8] | Potency [9] | Potency [10] | Potency [11] | Potency [12] | Potency [13] | Potency [14] | Potency [15] | Potency [16] | Potency [17] | Potency [18]

O=C1OC(=O)c2cccc3cccc1c23
active: Potency [6] 2.76 µM
inactive: Potency [1] | Potency [2] | Potency [4] | Potency [5] | Potency [7] | Potency [8] | Potency [9] | Potency [10] | Potency [11] | Potency [12] | Potency [13] | Potency [14] | Potency [15] | Potency [16] | Potency [17] | Potency [18] | Potency [19]

C[n+]1c2cc(N)ccc2cc2ccc(N)cc21 (tested in a mixture with another compound)
inactive: Potency [5] | Potency [7] | Potency [10] | Potency [14] | Potency [15]
active: Potency [1] 7.5 µM | Potency [6] 0.668 µM | Potency [8] 14.1 µM | Potency [9] 12.6 µM [fluorescent] | Potency [11] 12.6 µM [fluorescent] | Potency [12] 11.2 µM | Potency [13] 12.6 µM [fluorescent] | Potency [16] 11.2 µM [fluorescent] | Potency [17] 12.6 µM [fluorescent] | Potency [18] 14.1 µM [fluorescent]
